Experimental data taken from ChEMBL document CHEMBL4513216, “Probing the Open Global Health Chemical Diversity Library for Multistage-Active Starting Points for Next-Generation Antimalarials” (ACS Infect Dis, 2020).
The campaign covered roughly 69,000 compounds. About 8,600 (12%) showed an effect of 50% or more. Many of the other results were omitted from the sample, so strong results are more common in it than they were.

test system: Plasmodium berghei; assay: Screen against P. berghei liver stage (PbLuc), transformed with Luciferase, at 10uM; format: functional, HepG2; details: tested at 10 uM

| Compound | INHIBITION |
| --- | --- |
| Cc1ccc(OCCN(C)C(=O)CCCC(N)=O)c(C)c1 | -7.65% |
| N#Cc1cccc(S(=O)(=O)Nc2c(F)cccc2N2CCCC2)c1 | 50.1% |
| CC(C)C1SCC(=O)Nc2c1c(O)nn2C1CCCC1 (stereo not given) | 1.04% |
| CCN(CC1CCOC1)C(=O)c1cc(F)ccc1N1CCN(C)CC1 (stereo not given) | 7.27% |
| N#Cc1cccc(CN2CC[C@@H]3[C@@H]2CC(=O)N3Cc2ccncc2)c1 | 29.9% |
| Fc1cnc(N2CCO[C@H]3CN(CC4CCCC4)C[C@H]32)nc1 | -13.3% |
| CCc1cc(CN2CCCCC2c2ccc(F)cc2)on1 (stereo not given) | 65.7% |
| CCC1CCCN(Cc2nc3ccccc3c(=O)[nH]2)C1 (stereo not given) | 67.5% |
| COc1cccc(N2CCN(Cc3cccc(CCN)c3)CC2=O)c1 | 35.1% |
| CNC(=O)CN1CCCC12CCN(C(=O)c1ccc(F)cc1)CC2 | 42.4% |
| C[C@]1(O)CN(CCO)CC[C@@H]1Oc1cccc(F)c1 | 59% |
| COc1ccc(Cn2c(C3CCNCC3)cc3cccnc32)cc1 | 36.8% |
| CS(=O)(=O)N1C[C@H]2CCC[C@@]2(COCC2CCOCC2)C1 | 5.36% |
| COc1c(C)cnc(CN2CCCC(Cn3nc(C)nc3C)C2)c1C (stereo not given) | -1.14% |
| Cc1nnc2n1CCN(c1nc3ccccc3o1)C2 | 2.97% |
| CCOC(=O)[C@H]1[C@@H](O)C(=O)N(C)C12CCN(C(=O)OC)CC2 | 29.8% |
| Cc1csc(N2CCN(CC(=O)Nc3nncs3)CC2C)n1 (stereo not given) | 40.9% |
| Cn1cnnc1SCCCNC(=O)Nc1ncccn1 | 4.66% |
| CCOCCCNC(=O)C(NC(=O)Cc1cccs1)c1ccccc1 (stereo not given) | 34.2% |
| CS(=O)(=O)NCC1CCCN(C(=O)c2ccc(F)c(F)c2)C1 (stereo not given) | 53% |
| CCNC(=O)CN1CCC(OCC2CCCO2)CC1 (stereo not given) | 68.8% |
| OCCN1CCN(Cc2cnc3c(-c4ccccc4)cnn3c2)CC1 | 44.8% |
| O=C([C@@H]1C[C@@H]2CCN(Cc3ccoc3)C[C@H]2O1)N1CCCC1 | 26.7% |
| COc1ccc(C)nc1NC(=O)Cc1c(C)nn(C)c1C | 41.6% |
| Cc1nnc(SCCCNC(=O)c2ccc3c(c2)OCO3)s1 | 33.4% |
| CCCn1cc(C(=O)NCc2nnc(-c3ccc(C)nc3)o2)c(C)n1 | 14.6% |
| CN(C)c1ncc(CNC(=O)Nc2ccccc2C(F)(F)F)n1C | 36.9% |

| Compound | INHIBITION |
| --- | --- |
| COCCCNC(=O)Nc1cccc(Cl)c1-n1cccn1 | -31.5% |
| CC(C)c1nc(C2CCCN(C(=O)c3ccc4nncn4c3)C2)no1 (stereo not given) | -43.6% |
| Cc1nc(CN2CCC3(CCCN(Cc4cccnc4)C3)C2=O)cs1 (stereo not given) | 36.2% |
| Cc1cc(=O)n(CC(=O)NCCC(C)C)c(-c2cccc(Cl)c2)n1 | 48.5% |
| O=S(=O)(C1CC1)N1C[C@H]2CCC[C@@]2(COc2ccccn2)C1 | 0.79% |
| O=C(CN1CCOCC1)N1CCC2(CCCN(C3CCOCC3)C2=O)C1 (stereo not given) | -9.02% |
| Cc1c(C(=O)N2C[C@@H](CN(C)CCO)[C@@H](CO)C2)sc2ccccc12 | 32.1% |
| CC(C)CN1CCNC(=O)C12CCN(C(=O)c1ccccn1)CC2 | 50.7% |
| CC(O)c1cnn(-c2ccccc2)c1 (stereo not given) | -6.04% |
| CCc1ccc(O)c(C(=O)N2CCN(CC(=O)N(CC)CC)CC2)c1 | 56.6% |
| COc1cc(CNC(C)c2nnc3n2CCC3)cc(OC)c1 (stereo not given) | 37.8% |
| O=C(NCC1CCCN1CCc1ccccc1)NCC1(O)CCC1 (stereo not given) | 19.2% |
| COC(=O)CNC(=O)C12CCC(=O)N1c1cc(Cl)ccc1S2 (stereo not given) | 15.9% |
| CC1(C)CCN(Cc2ccccc2-c2nc(C(C)(C)C)cc(=O)[nH]2)C1 | 57.3% |
| CS(=O)(=O)NC1CCN(Cc2ccc(OCc3ccccn3)cc2)CC1 | -1.83% |
| CCN(Cc1cccc2c1OCO2)CC1CCCO1 (stereo not given) | 50.5% |
| CN(C)C(=O)c1n[nH]c2c1CN(Cc1ccccn1)CC2 | -27% |
| c1cnc(CC2CCN(c3cnccn3)CC2)cn1 | 33.2% |
| O=C1CCCC2=Nc3nonc3NC(c3ccccc3F)C12 (stereo not given) | 12.3% |
| Cc1ccccc1C(=O)Nc1ccc(OC2CCN(C)CC2)cc1 | 10.7% |
| CC(C(=O)N1CCCC1)n1nc(-c2cccs2)cc(N)c1=O (stereo not given) | 11.8% |
| Cn1cc(CN2CCC(F)(F)C3(CCN(c4cnccn4)C3)C2)cn1 (stereo not given) | -31.5% |
| O=C1NC2(CCN(C/C=C/c3ccccc3)CC2)CC1c1ccccc1 (stereo not given) | 63.8% |
| CCOCc1nn(CC2CC2)c2c1CN(Cc1ccco1)CC2 | 12.4% |
| Cn1c(CN2CCOCC2)cc(=O)c(O)c1CN1CCCC1 | 6.12% |
| Cc1csc(CN2CCC[C@]3(C[C@H](OCC4CC4)CO3)C2)n1 | 1.48% |
| CCc1ccc(CN2CC[C@@H]3CN(S(C)(=O)=O)CCO[C@@H]3C2)o1 | 42.6% |

| Compound | INHIBITION |
| --- | --- |
| O=C(C1CCCC1)N1CCCC(c2cccc(-n3ccnc3)n2)C1 (stereo not given) | 63.4% |
| O[C@@H]1CCN(CC2CCOC2)[C@H]1Cc1cccnc1 (stereo not given in full) | 23.1% |
| O=C(c1ccc(-n2cccn2)nc1)N1CCCC(c2cnccn2)C1 (stereo not given) | -50.3% |
| COc1ccccc1OCCN1CCC(N2CCNC2=O)CC1 | 36.4% |
| Fc1ccc(Nc2ccc(C3CCN(Cc4ncc[nH]4)CC3)nc2)nc1 | 56.9% |
| CC(C)Oc1ncccc1CNC(=O)NC1CCOc2ccccc21 (stereo not given) | 42.9% |
| COCC1CC2(CCN(Cc3ccccn3)CC2)CN1C(C)C (stereo not given) | -2.27% |
| CC(C)Nc1ccc2c(c1)C1(CCOCC1)C(=O)N2c1ccsc1 | 52.3% |
| CC(C)COC(=O)N1CCCN(C(C)c2nnc(CC(C)C)o2)CC1 (stereo not given) | 4.22% |
| CS(=O)(=O)N1CCC2(CCN(C(=O)c3cccnc3)CC2)C1 | 58.8% |
| COc1ccc(CN2C[C@H]3CCC[C@@H](CN(C)C)[C@H]3C2)cn1 | 34.6% |
| O=C(c1csc(-c2ccccn2)n1)N1CCCC1Cn1cccn1 (stereo not given) | 38.8% |
| COc1ccc(CNC(C)c2cccc(Cl)c2)c(OC)c1OC (stereo not given) | 44.3% |
| CNc1cc(C)nc(-c2cc(NCCO)nc3[nH]ccc23)n1 | -28.4% |
| CC(C)(C)OC(=O)N(CCNS(=O)(=O)N1CCOCC1)C1CC1 | -28% |
| COCC1c2nnn(CC3CC3)c2CCN1Cc1ccncc1 (stereo not given) | 4.68% |
| COc1ccc(-c2cc(C(=O)NCCCn3ccnc3C)n(C)n2)cc1 | 18.3% |
| CCc1ncc2c(n1)CN(CCCc1nc3ccccc3o1)CC2 | 38.5% |
| O=C(NCC1(O)CCSC1)c1ccoc1 (stereo not given) | 86.7% |
| O=C(c1cnc(O)c(Cl)c1)N1CCCC(c2nccs2)C1 (stereo not given) | 26.9% |
| O=S(=O)(CCN1CCCCC1Cn1cncn1)c1ccccc1 (stereo not given) | -8.11% |
| O=c1c(S(=O)(=O)N2CCCC2)cccn1Cc1ccccc1Cl | 29.6% |
| CN(C)[C@@H]1CCN(C(=O)Cc2ccc(F)cc2)[C@H]1Cc1ccncc1 | 15.9% |
| CN(C)C(=O)[C@@H]1C[C@@H]2[C@@H](CCN2Cc2nccs2)O1 | 44.5% |
| CN1CCN(c2ccc3ccc(C(=O)N4CCCO4)cn23)CC1 | 51.2% |
| CCOc1ccc(Cl)c(C(=O)N2CCCC(c3ccn[nH]3)C2)n1 (stereo not given) | -10.1% |
| CCn1cnnc1CNC(=O)NCC(C(C)C)N1CCC(C)CC1 (stereo not given) | 37.1% |

| Compound | INHIBITION |
| --- | --- |
| O=C([C@H]1C[C@H]2OCC[C@H]2N(CC2CCOCC2)C1)N1CCCCO1 | 50.9% |
| O=C(NCc1ccccn1)[C@@]12CCO[C@@H]1CCN(Cc1ccccn1)C2 | 51.2% |
| CC(=O)N1N=C(COc2ccc(Cl)cc2)OC1c1ccccc1 (stereo not given) | 68.9% |
| Cn1ccc(C(=O)N2CCCC(c3cc(O)n(C)n3)C2)n1 (stereo not given) | 36.4% |
| COc1ncc(CN2CCOC(Cc3cccc4ccccc34)C2)cn1 (stereo not given) | -31.8% |
| Cc1ccsc1CN(CCN(C)C)C(=O)c1ccccc1C#N | 14.6% |
| CCc1ccccc1OCCN1CCC(NS(C)(=O)=O)CC1 | 43.1% |
| COCCN1C(=O)CC[C@@H]2[C@H]1CCN2C(=O)C1CCOCC1 | 52.3% |
| CC(C)NC(=O)N1C[C@@H]2C[C@H](C(=O)N3CCCC3)[C@H](C1)O2 | 43.9% |
| CC(C)(C)C(=O)NCC(=O)Nc1cccnc1 | 45.5% |
| O=C(NCc1ccco1)[C@H]1C[C@@H]2CCN(c3cccc(F)c3)C[C@H]2O1 | 44.1% |
| CN(C)Cc1cnc2n1CCN(C(=O)Cc1ccsc1)CC2 | 11.3% |
| O=C(N1CCC(Nc2cccnn2)CC1)C1(c2ccc(F)cc2)CC1 | 30.2% |
| CCN1C(=O)CC(c2ccccc2)C12CCN(CC1CCOCC1)CC2 (stereo not given) | 43.2% |
| CC(C)=CCN1CCN(C(=O)c2cc(C)n[nH]2)[C@H]2CS(=O)(=O)C[C@H]21 | -6.67% |
| Cc1ccc2c(n1)N(CCn1cccn1)CCN(CC1CC1)C2 | -6.3% |
| Cc1nc(C2CCCN2CC(=O)Nc2c(C)n[nH]c2C)no1 (stereo not given) | 27.8% |
| CC(C)NC(=O)C1CN(C(=O)Nc2ccc(F)cc2)CC12CCOCC2 (stereo not given) | 14.8% |
| Cn1c(NCC(O)c2ccc(F)cc2)c(C#N)c(=O)n(C)c1=O (stereo not given) | -60.8% |
| O=C(c1ccc(=O)[nH]n1)N1CCCC1C1CCCC1 (stereo not given) | 18% |
| O=C(NCCc1nnc2n1CCC2)NCC1(c2cccc(F)c2)CC1 | -36.3% |
| NS(=O)(=O)Cc1ccc(CNc2cncc(-n3cccn3)n2)cc1 | 11.6% |
| CN1CCOC(CN(C(=O)CC2CCCC2)c2nccs2)C1 (stereo not given) | 55.5% |
| c1cncc(CN2CCN3C[C@H](Oc4cncnc4)C[C@H]3C2)c1 | 27.6% |
